# Source: PubChem BioAssay AID2535 (National Center for Advancing Translational Sciences (NCATS), 2010)
# Values without a mark were called inactive. Active and inactive are the calls of the source. Calls come from the whole dose curve; as a rule, active = well fitted curve in the direction sought with a large enough effect; inconclusive = small, poorly fitted or top-dose-only effect, or effect the other way, or another doubt; inactive = no such curve, though single readings can be large or run the other way.
# Target: Pyruvate kinase PKLR (Homo sapiens) (UniProt P30613)
# Sequence (P30613 whole entry, looked up): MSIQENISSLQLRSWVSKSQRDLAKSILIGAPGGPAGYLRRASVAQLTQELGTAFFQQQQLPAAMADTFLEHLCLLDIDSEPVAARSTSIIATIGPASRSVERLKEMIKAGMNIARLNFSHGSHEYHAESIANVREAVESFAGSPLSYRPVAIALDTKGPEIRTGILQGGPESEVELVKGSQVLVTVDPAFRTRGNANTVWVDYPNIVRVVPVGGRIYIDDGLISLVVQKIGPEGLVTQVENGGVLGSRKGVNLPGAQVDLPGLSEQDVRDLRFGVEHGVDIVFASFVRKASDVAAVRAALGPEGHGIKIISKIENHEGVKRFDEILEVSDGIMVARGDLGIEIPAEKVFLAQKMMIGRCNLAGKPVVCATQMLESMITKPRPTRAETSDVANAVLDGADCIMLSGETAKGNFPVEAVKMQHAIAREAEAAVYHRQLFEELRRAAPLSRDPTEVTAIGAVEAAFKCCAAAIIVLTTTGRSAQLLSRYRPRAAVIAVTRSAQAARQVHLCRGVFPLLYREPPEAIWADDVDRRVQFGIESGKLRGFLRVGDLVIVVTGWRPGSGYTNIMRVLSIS
# Test: Secondary Concentration-Response Assay for Activators of Human Liver Pyruvate Kinase: for Probe SAR;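 note: 0% = uninhibited enzyme wells on each plate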
# Settings: purified hPK-L, ATP production, Kinase-Glo luminescence; series mostly up to 58.3 µM; activity change, positive = activation: at the top concentration
# Excerpt: NIH Chemical Genomics Center [NCGC]
# Matthew G. Vander Heiden, M.D., Ph.D. [Harvard Medical School, 77 Avenue Louis Pasteur, Boston, MA 02115]
# Human pyruvate kinase liver (hPK-L) enzyme was supplied as a highly purified (>95% pure) preparation from Harvard Medical School and assayed for its ability to generate ATP from ADP using phosphoenolpyruvate (PEP) as a substrate. ATP generation was detected in a coupled reaction by luciferase-mediated luminescence, an ATP-dependent process. Pyruvate kinase substrates, PEP and ADP, were present in the assay at Km and approximately 10-fold below Km respectively. The enzyme was assayed at an intermediate level of activity to screen for both inhibitors and activators.
# NCGC Assay Protocol Summary for L-isoform:
# Three uL of substrate mix (at r.t.) in assay buffer (50 mM Imidazole pH7.2, 50 mM KCl, 7 mM MgCl2, 0.01% Tween 20, 0.05% BSA) was dispensed into white solid bottom 1,536 well microtiter plates so that the final concentrations of substrates in the assay were 0.1 mM ADP and 0.5 mM PEP. 23 nL of compound were delivered by a pin tool and 1 uL of enzyme mix (final concentration of 0.1 nM) in assay buffer (4 degree Celsius) was added. Plates were incubated at room temperature for 1 hour. Two uL of detection mix (Kinase-Glo, Promega; at 4 degree Celsius protected from light) was added and luminescence read by a ViewLux (Perkin Elmer) at 1 second exposure/plate. Data were normalized to the uninhibited (row 31). Additionally, a no enzyme and 5-fold enzyme control was dispensed in row 32, split equally between the two conditions.
Structure (SMILES),"activity change, positive = activation",outcome
CC(=O)Nc1ccc(S(=O)(=O)Nc2ccc(C)c(C)c2)cc1,10%,
O=C1CCc2cc(S(=O)(=O)Nc3cccc(Oc4ccccc4)c3)ccc2N1,2.11%,
COc1ccccc1NS(=O)(=O)c1ccc2c(c1)CCC(=O)N2,-0.682%,
CC(=O)N1CCCc2cc(S(=O)(=O)Nc3ccc(C)c(C)c3)ccc21,-5.11%,
O=C1CCc2cc(S(=O)(=O)Nc3cc(F)cc(Cl)c3)c(F)cc2N1,9.75%,
O=C1CCc2cc(S(=O)(=O)Nc3ccc4ncccc4c3)ccc2N1,11.9%,
COc1ccc(N2C(=O)c3ccccc3C2=O)cc1,-5.43%,
Cc1ccc(NS(=O)(=O)c2cc3c(cc2Cl)NC(=O)C3)cc1C,8.55%,
CC(=O)Nc1cccc(S(=O)(=O)Nc2ccc(C)c(C)c2)c1,6.7%,
Cc1ccc(NS(=O)(=O)c2cc3c(cc2F)NC(=O)CC3)cc1C,8.84%,
O=S1(=O)N=C(Oc2ccccc2)c2ccccc21,-3.69% [at 82.8 µM],
COc1ccc(OC2=NS(=O)(=O)c3ccccc32)cc1,-3.39%,
Cc1ccc(NS(=O)(=O)c2ccc(Cl)cc2)cc1C,10.6%,
CCCCN1C(=O)c2ccccc2C1=O,0.342%,
O=C1CCc2cc(S(=O)(=O)Nc3cccc(Cl)c3)ccc2N1,3.94%,
Cc1ccc(NS(=O)(=O)c2cc3c(cc2C)OCC(=O)N3)cc1C,12%,
Cc1ccc(NS(=O)(=O)c2cccc(F)c2)cc1C,8.43%,
O=C1c2ccccc2C(=O)N1c1cccc(O)c1,-8.54%,
Cc1ccc(NS(=O)(=O)c2ccc3c(c2)CCC(=O)N3)cc1,10.7%,
Cc1ccc(N[S+](=O)([O-])c2cc3c(cc2CCc2ccccc2)NC(=O)CO3)cc1C,1.58%,

Structure (SMILES),"activity change, positive = activation",outcome
Cc1ccc(NS(=O)(=O)c2ccc3[nH]c(=O)[nH]c3c2)cc1C,12.4%,
Cc1ccc(NS(=O)(=O)c2cccc(Cl)c2)cc1C,5.58%,
Cc1ccc(Nc2c(-c3ccc(C)s3)nc3ccccn23)cc1,3.95%,
O=S1(=O)N=C(Oc2cccc(Cl)c2)c2ccccc21,-11.2%,
CCNc1cccc(S(=O)(=O)N2CCN(S(=O)(=O)c3ccc4c(c3)OCCO4)CC2)c1,21.8%,
COc1ccc(Nc2c(-c3ccc(C)o3)nc3ccccn23)cc1,2.05%,
O=C1CCc2cc(S(=O)(=O)Nc3cccc(-c4ccccc4)c3)ccc2N1,6.52%,
Cc1cc(NS(=O)(=O)c2ccc3c(c2)CCC(=O)N3)ccc1F,8.02%,
O=C1CCc2cc(S(=O)(=O)Nc3cccc(B(O)O)c3)ccc2N1,6.48%,
O=C1c2ccccc2C(=O)N1c1cccc(Cl)c1,1.41%,
Cc1ccc(-c2nc3ccccn3c2Nc2ccc(F)cc2)o1,2.86%,
O=C1c2ccccc2C(=O)N1c1ccc(O)cc1,3.99%,
N#Cc1cccc(NS(=O)(=O)c2ccc3c(c2)CCC(=O)N3)c1,14.9%,
Cc1ccccc1NS(=O)(=O)c1ccc2c(c1)CCC(=O)N2,6.63%,
Cc1ccc(NS(=O)(=O)c2cc3c(cc2N2CCC2)NC(=O)CC3)cc1C,-7.16%,
Cc1ccc(Nc2c(-c3ccsc3)nc3cccc(C)n23)cc1,-2.82%,
Cc1ccc(NS(=O)(=O)c2ccc3c(c2)NC(=O)CO3)cc1C,15.7%,
Cc1cc2c(s1)c1cnn(Cc3ccccc3F)c(=O)c1n2C,,inactive
COc1cccc(N2C(=O)c3ccccc3C2=O)n1,6.52%,
CNc1cc2c(cc1S(=O)(=O)Nc1ccc(C)c(C)c1)CCC(=O)N2,-8.71%,
